FBW7 act – FBW7 E3 ligase activators, primary screen, biochemical, AlphaScreen, human; AlphaScreen FBW7–phospho-cyclin E peptide binding, activator screen; actives 0.13% (n = 650,000); normalized activity (activation), % at 26.1 µM; AID 1259310, 2017; F-box/WD repeat-containing protein 7 (Homo sapiens), Q969H0; in the data active = normalized activity above about 1.9%;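 note: purified mutant Fbw7 with reduced substrate affinity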
TEAD-YAP inh – TEAD-YAP interaction inhibition, primary screen, TEAD-YAP interaction inhibitor project, luminescence, HEK-TIYL cells. TEAD-Gal4/YAP UAS-luciferase luminescence. inhibition, % at 9.12 µM. actives 1.4% (n = 640,000). AID 1259422, 2018; in the data active = inhibition above about 32%
GPR151 ag – activators of human GPR151, primary screen, cell-based, PathHunter beta-arrestin, luminescence; PathHunter beta-arrestin GPR151 cells; activation, % at 11.2 µM; actives 1% (n = 650,000); AID 1508602, 2020; in the data active = activation above about 4.9%
MITF primary – MITF inhibitors, primary screen, biochemical, AlphaScreen, human. actives 0.91% (n = 650,000). inhibition, % at 2.6 µM. AlphaScreen MITF homodimerization, bead proximity signal. AID 1259374, 2018; in the data active = inhibition above about 50%
Target sequence (O75030 whole entry, looked up): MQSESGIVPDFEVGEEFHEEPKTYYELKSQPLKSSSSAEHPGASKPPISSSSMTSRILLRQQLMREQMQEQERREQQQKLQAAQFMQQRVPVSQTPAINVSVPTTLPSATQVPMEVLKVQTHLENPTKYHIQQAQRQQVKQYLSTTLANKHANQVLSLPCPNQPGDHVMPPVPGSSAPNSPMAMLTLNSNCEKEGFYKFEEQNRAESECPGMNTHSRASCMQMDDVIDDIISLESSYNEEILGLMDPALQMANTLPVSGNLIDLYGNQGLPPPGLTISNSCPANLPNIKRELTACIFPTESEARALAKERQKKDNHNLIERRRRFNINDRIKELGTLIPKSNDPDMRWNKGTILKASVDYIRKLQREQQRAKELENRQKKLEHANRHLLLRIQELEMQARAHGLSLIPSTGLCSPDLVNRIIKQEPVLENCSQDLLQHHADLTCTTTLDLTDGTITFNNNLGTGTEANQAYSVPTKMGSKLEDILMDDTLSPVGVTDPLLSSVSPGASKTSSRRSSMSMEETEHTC
MITF inh conf – MITF inhibitors, retest of hits, confirmation, biochemical, AlphaScreen, triplicate | shares compounds with MITF primary | AlphaScreen MITF homodimerization, biotin/His-MITF beads | inhibition, % at 2.6 µM | actives 16% (n = 4,700) | AID 1259372, 2018;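 active = inhibition above a cutoff derived from the DMSO control wells, cut at about 28% in these data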;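 note: inhibitors lower the bead chemiluminescence by keeping MITF from dimerizing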
AlphaScreen DR – AlphaScreen optical interference compounds, dose response, counter-screen, biochemical, HTS | shares compounds with MITF primary | AlphaScreen optical interference counterscreen, cell-free | IC50, µM | actives 6% (n = 480) | AID 1259373, 2018; call rule not given here
AlphaScreen intf2 – AlphaScreen optical interference compounds, counter-screen for MITF inhibitor project, biochemical, triplicate. shares compounds with MITF primary. LysRS AlphaScreen counterscreen, signal interference. inhibition, % at 2.6 µM. actives 7.6% (n = 4,700). AID 1259376, 2018;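 active = inhibition above a cutoff derived from the DMSO control wells, cut at about 30% in these data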
Of the large screens only hits and unclear results are named; the others gave an inactive call (follow-up assays come after a bar, where shown). An excerpt weighted towards active compounds, which were near 3.4% of everything screened.

CN(CCC(N)=O)Cc1ccc(F)cc1	MITF primary 55.5 | MITF inh conf inactive | AlphaScreen intf2 inactive
COc1cccc(CN2CCN(C(=O)c3cccc(Cl)c3)CC2)c1	MITF primary 58 | MITF inh conf inactive | AlphaScreen intf2 inactive
CCOC(=O)N1CCN(Cc2nnc(-c3cccc(Cl)c3)o2)CC1	none
CCOC(=O)c1cc([N+](=O)[O-])sc1NC(=O)c1ccc(S(=O)(=O)N2CCCCC2)cc1	none
C=CCc1ccccc1OCCCCN1CCN(C)CC1	MITF primary 56.9 | MITF inh conf inactive | AlphaScreen intf2 inactive
CCOc1ccc(CN(C)CCc2ccccn2)cc1	MITF primary 88 | MITF inh conf inactive | AlphaScreen intf2 inactive
CC(C(=O)N1CCCCC1)N(C)CC(=O)Nc1ccc(F)c(F)c1F (stereo not drawn)	MITF primary 69 | MITF inh conf inactive | AlphaScreen intf2 inactive
Cc1ccc2nc(Cl)c3cc(C(=O)N4CCN(C)CC4)sc3c2c1	none
CCN1CCN(CCCOc2ccc(C)cc2Cl)CC1	MITF primary 67.8 | MITF inh conf inactive | AlphaScreen intf2 inactive
O=C(CN1CCN(Cc2cccc3ccccc23)CC1)c1ccco1	MITF primary 67 | MITF inh conf inactive | AlphaScreen intf2 inactive
CN1C(=O)[C@H]2CN(C(=O)NC3CCCCC3)CCN2C(=O)[C@@H]1CO	MITF primary 76.4 | MITF inh conf 71.0 | AlphaScreen DR inactive | AlphaScreen intf2 inactive
CN(C)CCN(C)Cc1ccc(F)c(F)c1	MITF primary 51 | MITF inh conf inactive | AlphaScreen intf2 inactive
COc1ccc(C(=O)NCc2nnc(SCC(=O)N3N=C(c4cccs4)CC3c3ccc(C)cc3)n2-c2ccccc2)cc1OC (stereo not drawn)	none
Cc1cc(C)cc(N2C(=O)NC(=O)/C(=C\c3ccc([N+](=O)[O-])o3)C2=O)c1	none
Cc1cc(OCCN2CCCCCC2)ccc1[N+](=O)[O-]	none
O=C(Cc1cccs1)N1CCC(Cn2cnc3ccccc32)CC1	MITF primary 65 | MITF inh conf inactive | AlphaScreen intf2 inactive
NC(=O)c1cn(-c2ccccc2)nc1-c1ccc(Cl)cc1	none
C=CCNC(=S)Nc1ccc(C(=O)OCC)cc1	none
CCc1sc(NC(=O)CCC(=O)O)nc1-c1ccc(F)cc1	none
CCCCC(=O)Nc1cc(OC)c(NC(=S)NC)cc1OC	MITF primary 75 | MITF inh conf inactive | AlphaScreen intf2 inactive
COc1ccc(NC(=O)CCc2c(C)nc3cc(-c4ccccc4OC)nn3c2C)cc1	none
Cc1cc2nc3cc(N)c(C)cc3cc2cc1N	TEAD-YAP inh 73
CCOC(=O)C1CCCCN1Cc1ccc(Br)cc1 (stereo not drawn)	MITF primary 55 | MITF inh conf inactive | AlphaScreen intf2 inactive
Cc1ccc(S(=O)(=O)NCCC(=O)NCCc2ccccc2Cl)cc1	none
O=C(CN1CCC(n2cnc3cccnc32)CC1)NC1CC1	none
CSc1ccccc1NC(=O)C(C)NS(=O)(=O)c1ccc(Cl)cc1 (stereo not drawn)	none
C=CCN(CC=C)C(=O)C1CCN(Cc2cc(Br)c(O)c(OC)c2)CC1	MITF primary 69 | MITF inh conf inactive | AlphaScreen intf2 inactive
CCOC(=O)C1CCCN(CC(=O)c2ccc(F)cc2)C1 (stereo not drawn)	MITF primary 69 | MITF inh conf inactive | AlphaScreen intf2 inactive
CCOc1cc(C2Nc3ccccc3NC3=C2C(=O)CC(c2ccc(OC)cc2)C3)ccc1OC(=O)C1CCCCC1 (stereo not drawn)	none
O=C(/C=C/Nc1ccccn1)c1ccc(Cl)s1	none
COc1ccccc1N1CCN(C2CCN(Cc3cccc(F)c3)CC2)CC1	MITF primary 62 | MITF inh conf inactive | AlphaScreen intf2 inactive

High-throughput results as filed in PubChem BioAssay.
